Bead autofluor: counter-screen for toxin protease inhibitors: compound fluorescence; fluorescence intensity (concentration not given with the values); compound autofluorescence counterscreen, microsphere flow cytometry; active compounds read high; AID 624483; 3.1% of 360,000 active; in the data active = fluorescence intensity above about 16000; inconclusive = no clear call, values can overlap the other calls
BoNT-F LC inh: BoNT F light chain protease inhibition; inhibition, % at 10 µM; 0.22% of 360,000 active; AID 588497; Multiplex microsphere protease cleavage assay, flow cytometry; in the data active = inhibition above about 35%, passing the limit was not always enough; inconclusive = no clear call, values can overlap the other calls
MazEF act: MazEF (E. coli) toxin RNase activation; P0AE70; FAM/BHQ RNA-DNA oligo cleavage fluorescence, 5 h; activation, % at 20 µM; 0.32% of 350,000 active; in the data active = activation above about 50%
Anthrax LF prot: inhibitors of Bacillus anthracis lethal factor protease; P15917; multiplex microsphere protease cleavage assay, LF; inhibition, % at 10 µM; 0.12% of 360,000 active
BoNT A protease: inhibitors of Botulinum neurotoxin A light chain protease | multiplex microsphere protease substrate cleavage, flow cytometry | inhibition, % at 10 µM | 0.17% of 360,000 active
Of the large screens only hits and unclear results are named; the others gave an inactive call; ! = repeats disagree. Compounds with a hit are over-represented: about 3.7% of the library has one in this group of screens. Rule as the data show it, unless noted: active = inhibition above about 30%; inconclusive = no clear call, values can overlap the other calls; inactive = below that.

Cc1ccc(/C=N\Nc2cn[nH]c(=O)c2Cl)cc1	Bead autofluor 23558
COc1cc(NC(=O)c2cc(Cl)ccc2Cl)ccc1-c1cc2ccccc2oc1=O	Bead autofluor 22732
CCOc1ccc(CNC(=O)CCS(=O)(=O)Cc2cccc(Cl)c2)cc1OC	none
CNC(=O)C[C@H]1C(=O)N(c2ccccc2)C[C@@H]1CSC	none
CCCCc1c(O)nc(SCC(=O)c2ccccc2)n(-c2ccccc2OC)c1=O	BoNT-F LC inh inconclusive
CC(C)Nc1oc(Cc2cccc3ccccc23)nc1C#N	Bead autofluor 24202, BoNT A protease inconclusive
CCc1nnc(NC(=O)CSc2nnc(-c3ccco3)n2C)s1	Bead autofluor 21882
CC(=O)N(CCN(C(C)=O)c1ccccc1)c1ccccc1	none
CCOCCn1c(=NC(=O)CSCC(=O)N2CCOCC2)sc2cc(OC)ccc21	none
O=C(CNCc1ccccc1)Nc1ccc(Cl)cc1	none
Cc1snc(S(=O)(=O)Cc2ccccc2Cl)c1C#N	Bead autofluor 21018
CC1=CCC(C(=O)O)(C(=O)N/N=C/c2cccnc2)C(c2ccccc2)C1 (centres undefined)	none
O=C(/C=C/c1ccccc1)CC(=O)c1ccccc1O	MazEF act 55.2
Cc1ccc(C(=O)OCC(=O)NCc2cccc(Cl)c2)cc1S(=O)(=O)N1CCCCC1	none
CC1CCN(S(=O)(=O)c2ccc(NC(=O)CSc3nnnn3C)cc2)CC1	Bead autofluor 23542
COC(=O)c1cc(OC)c(OC)cc1NC(=O)Cn1nnc(-c2ccccc2Cl)n1	Bead autofluor 24177
COc1ccc(C)cc1S(=O)(=O)N1CCN(C/C=C/c2ccccc2)CC1	none (no result: Bead autofluor, BoNT-F LC inh, Anthrax LF prot, BoNT A protease)
CCC(=O)OCc1c(C(F)(F)F)nn(C)c1Sc1ccc(F)cc1	none
OC1(c2cccc(C(F)(F)F)c2)CCNCC1	Bead autofluor 20667
Cc1ccc(NC(=O)Cn2c(C)cc(C)c(C#N)c2=O)c(Cl)c1	Bead autofluor 23456
O=C(NC1CCCC1)c1ccc(CS(=O)(=O)c2cccc(C(F)(F)F)c2)o1	Bead autofluor 22398
COc1ccccc1CN1CCNC(=O)C1CC(=O)NCC1CCOCC1 (centres undefined)	none
Cc1occc1C(=O)O/N=C(\N)c1ccc(Cl)cc1	BoNT-F LC inh 40.0
Cc1cccc(NS(=O)(=O)c2ccc(C3CCCCC3)cc2)n1	Bead autofluor 22937
COc1ccc(N2CCN(C(=O)c3ccc4c(=O)n(Cc5ccc6c(c5)OCO6)c(=O)[nH]c4c3)CC2)cc1	none
CC(Sc1n[nH]c(-c2ccccc2)n1)C(=O)c1c(N)n(C)c(=O)n(C)c1=O (centres undefined)	Bead autofluor inconclusive
CCOC(=O)c1sc(NC(=O)C2CC2)nc1C	none
CC(C)(C)c1ccc(C(=O)N2CCC2(C)C(=O)NCc2cccs2)cc1 (centres undefined)	none (no result: MazEF act)
CCn1c(SCC(=O)N2CCCCC2C)nc2ccsc2c1=O (centres undefined)	none
COc1ccc(CNC(=O)COc2ccc([N+](=O)[O-])cc2)cc1	Bead autofluor 19432
O=C(Nn1cnnc1)c1ccc(Cl)c(Cl)c1	none
COc1ccc(N2C(=O)[C@@H]3Cc4ccccc4CN3C2=O)cc1	none
CCOC(=O)N1CCC(Nc2c(NCCN3CCN(Cc4ccccc4)CC3)c(=O)c2=O)CC1	Bead autofluor 21681
Cc1ccc(C(=O)Nc2nc3ccc(S(C)(=O)=O)cc3s2)s1	Bead autofluor 21772
O=C(NNc1ccc([N+](=O)[O-])cc1)C12CC3CC(CC(C3)C1)C2	Bead autofluor 20243
Cn1c(=O)c2c(nc(CN3CCN(c4ccccc4)CC3)n2Cc2c(F)cccc2Cl)n(C)c1=O	Bead autofluor 22170, BoNT A protease inconclusive
COc1ncccc1C(=O)N1CCCC(C(=O)Nc2cccc(-c3ccc(F)cc3)c2)C1 (centres undefined)	none
CCC/C(C#Cc1ccsc1)=C1/c2ccccc2C(=O)N1c1ccccc1	none
O=C(COc1ccc([N+](=O)[O-])cc1)NC(=O)NC1CCS(=O)(=O)C1 (centres undefined)	none
Brc1cccc(-c2cnc3n2CCCCC3)c1	none
Cc1ccc(O)c(C(=O)c2cnc3c(c2)CN(C)C(=O)N3)c1	Bead autofluor 21945
CCN1C(=O)CSc2ccc(C(=O)OC)cc21	none
CC(Cc1nnc(SCC(=O)O)n1N)c1ccccc1 (centres undefined)	none
Cc1nc(NC(=S)NC(=O)c2cccs2)sc1C(=O)N(C)C	Bead autofluor 22794
Cc1ccc(S(=O)(=O)c2cc3c(=O)n4ccccc4nc3n(CCc3ccccc3)c2=N)cc1	MazEF act 71.7
CC(C)(C)OC(=O)NCCc1nnc(SCC(=O)Nc2cccc(Cl)c2)o1	Bead autofluor 22287
CCC(=O)NC(c1ccc([N+](=O)[O-])cc1)c1c(O)ccc2ccccc12 (centres undefined)	Bead autofluor 24260, BoNT A protease inconclusive
Cc1cccc(NC(=S)NNC(=O)CCn2cc(C)cn2)c1	Bead autofluor 22732, BoNT A protease inconclusive
CC(=NCC1CCCO1)c1c(O)n(C)c(=O)n(C)c1=O (centres undefined)	Bead autofluor 20914
O=C(Nc1cccnc1)c1cc2c(ccc3ccccc32)o1	Bead autofluor 23266
COn1c(-c2ccc(Cl)cc2)nc2ccc(Cl)cc21	Bead autofluor 23040
CCOC(=O)NC(CC(=O)O)c1ccc(OC)c(OC)c1 (centres undefined)	Bead autofluor 16400
COc1ccccc1CNC(=O)c1csc2c1CCCC2	none
CC(C)(C)c1cnnn1-c1ccc(NC(=O)c2ccc3c(c2)OCO3)cc1	Bead autofluor 23470
Clc1ccc(CSc2nnc(-c3ccncc3)s2)cc1	none
CC(C)OP(=O)(c1ccc(N(C)C)cc1)C(O)c1ccc(N(C)C)cc1 (centres undefined)	none
Cc1ccc(COc2ccsc2-c2n[nH]c(=S)n2C)cc1	Bead autofluor 22046
COc1ccc(-n2c(=S)[nH]c3cc(C(=O)NCc4ccco4)ccc3c2=O)cc1OC	BoNT-F LC inh inconclusive
O=C(O)c1ccc(S(=O)(=O)N2CCC(c3nc(-c4ccccc4Cl)no3)CC2)cc1	Bead autofluor 23179, BoNT A protease inconclusive
CC(=O)c1ccc(OCCCC(=O)OCC(=O)N2CCN(S(=O)(=O)c3ccc(C)cc3C)CC2)cc1	none
CCOc1ccc(-c2noc(CCCC(N)=O)n2)cc1OC	Bead autofluor 22255
O=C(Cc1ccc(-c2ccccc2)cc1)NCCN1CCOCC1	none
COC(=O)c1cn(C(=O)c2cc(Br)ccc2Cl)c2ccccc12	none
CC(C)OCCCn1c(=N)c(C(N)=S)cc2c(=O)n3ccccc3nc21	BoNT A protease 34.8
CN(/N=C/c1cccnc1)c1cnc2ccccc2n1	none
O=C(NCc1ccc(F)cc1)C1CCCN(C(=O)Nc2ccccc2)C1 (centres undefined)	Bead autofluor 19569, BoNT A protease inconclusive
CCn1ncc(C(=O)Nc2cc(C)on2)c1C	Bead autofluor 21849
